Among the test systems are HCT-15 colon; HT29 colon; SNB-75 CNS; SNB-19 CNS; U251 CNS; PC-3 prostate; SK-MEL-5 melanoma; UACC-62 melanoma; LOX IMVI melanoma; SK-MEL-28 melanoma; SK-MEL-2 melanoma; EKVX NSCLC; SN12C renal; UO-31 renal; TK-10 renal; ACHN renal; CAKI-1 renal; A498 renal; CCRF-CEM leukemia; MOLT-4 leukemia.
Assay in all cases: NCI-60 one-dose screen, 48 h (100 = growth as untreated, 0 = no growth, -100 = all killed)
Holding throughout (settings): 10 µM unless noted

Compounds without any hit were thinned out: in the full panel of roughly 83,000, 20% have a hit.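 Assay: single dose, 48 h. Readout: percent growth (0 = no net growth; negative = cell death). Active: <10.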 Unmarked numbers belong to inactive results. Calls of active or inactive are those of the source.

Regarding `COc1ccc(NC(=O)c2sc3nc(C)c(C(=O)c4ccc(OC)cc4)cc3c2N)cc1`, the growth in the experiment on HCT-15 colon is 35.8%; in the experiment on HT29 colon it was 7.92% (active); in the experiment with SNB-75 CNS, 21.2%; in the experiment on SNB-19 CNS it was 65.2%; with U251 CNS, 39.7%; with PC-3 prostate, 56.4%. Further, the growth is 35.1% in the experiment with SK-MEL-5 melanoma; 46.1% in the experiment with UACC-62 melanoma; 54.2% in the experiment with LOX IMVI melanoma; 64.9% in the experiment with SK-MEL-28 melanoma; 23% with SK-MEL-2 melanoma; 68.5% in the experiment with EKVX NSCLC. In addition, the growth with SN12C renal is 63.8%; in the experiment with UO-31 renal it was 45.5%; in the experiment with TK-10 renal it was 55%; with ACHN renal it was 82.8%; in the experiment with CAKI-1 renal, 42.6%; in the experiment on A498 renal, -3.91% (active). The growth with CCRF-CEM leukemia is 36%; in the experiment with MOLT-4 leukemia it was 27.5%.
For `CCN(CC)CCOC(COc1cc(C)cc(C)c1)COc1cc(C)cc(C)c1`, the growth in the experiment on HCT-15 colon is 34.5%; in the experiment with HT29 colon, 10.3%; in the experiment with SNB-75 CNS, 61.4%; in the experiment with SNB-19 CNS, 47.5%; with U251 CNS, 32.5%; with PC-3 prostate, 33.6%. In addition, the growth is -88.5% (active) in the experiment on SK-MEL-5 melanoma; 46.4% in the experiment on UACC-62 melanoma; -12% (active) with LOX IMVI melanoma; 39.6% in the experiment with SK-MEL-28 melanoma; 86.7% in the experiment on SK-MEL-2 melanoma; 53% with EKVX NSCLC. Moreover, the growth in the experiment on SN12C renal was 28.8%; in the experiment on UO-31 renal, 31.6%; with TK-10 renal, 48%; with ACHN renal it was 46.2%; with CAKI-1 renal, 40.1%; in the experiment with A498 renal, 28.4%. For the same compound, the results for the growth with CCRF-CEM leukemia and in the experiment with MOLT-4 leukemia were 14.5% and 13.5%, respectively.
For the compound `COc1ccc(Cn2nc(-c3cc(OC)c(OC)c(OC)c3)c3c2CCc2cnoc2-3)cc1OC`, the growth in the experiment on HCT-15 colon was 53.1%; with HT29 colon, 22%; with SNB-75 CNS, 37.8%; in the experiment on SNB-19 CNS it was 65.4%; in the experiment with U251 CNS it was 62.1%; in the experiment on PC-3 prostate it was 65%. Besides, the growth was 38.7% with SK-MEL-5 melanoma; 51.1% with UACC-62 melanoma; 47% in the experiment with LOX IMVI melanoma; 64.9% with SK-MEL-28 melanoma; 38% in the experiment with SK-MEL-2 melanoma; 77.7% in the experiment with EKVX NSCLC. The growth with SN12C renal was 60.6%; in the experiment with UO-31 renal it was 32.7%; in the experiment with TK-10 renal, 72.5%; with ACHN renal, 74.9%; in the experiment on CAKI-1 renal, 50.3%; with A498 renal, 42.1%. Besides, the growth with CCRF-CEM leukemia was 55.6%; in the experiment on MOLT-4 leukemia, 36.2%.
Take `COc1cccc(CCC(=O)c2cc3c(N)c(C(=O)Nc4cccc(Cl)c4C)sc3nc2C)c1`: the growth with HCT-15 colon was 13.8%; in the experiment with HT29 colon it was 10.8%; in the experiment on SNB-75 CNS, -14.5% (active); in the experiment on SNB-19 CNS it was 24.1%; in the experiment on U251 CNS, 16.7%; in the experiment on PC-3 prostate it was 18.8%. Also, the growth in the experiment on SK-MEL-5 melanoma was 3.62% (active); with UACC-62 melanoma, 27%; in the experiment on LOX IMVI melanoma it was 33.1%; in the experiment on SK-MEL-28 melanoma, 44.5%; in the experiment on SK-MEL-2 melanoma it was 36.5%; in the experiment with EKVX NSCLC it was 36.2%. Moreover, the growth in the experiment with SN12C renal was 36%; with UO-31 renal it was 30.7%; with TK-10 renal, 52.9%; in the experiment on ACHN renal it was 32.2%; with CAKI-1 renal, 20.5%; with A498 renal, -6.77% (active). For the same compound, the growth was 8.7% (active) with CCRF-CEM leukemia and 16% with MOLT-4 leukemia.
For the compound `c1ccc(CCSc2ncnc3nc[nH]c23)cc1`, the growth with HCT-15 colon is 98.2%; in the experiment on HT29 colon, 90.6%; in the experiment on SNB-75 CNS it was 98.7%; with SNB-19 CNS, 84.8%; with U251 CNS, 91.1%; with PC-3 prostate, 82.8%. The growth in the experiment on SK-MEL-5 melanoma was 85.1%; in the experiment on UACC-62 melanoma, 76.9%; in the experiment with LOX IMVI melanoma, 80.5%; in the experiment on SK-MEL-28 melanoma it was 103%; with SK-MEL-2 melanoma it was 53.6%; with EKVX NSCLC it was 73.4%. For the same compound, the growth is 86.5% with SN12C renal; 84.4% in the experiment with UO-31 renal; 122% in the experiment on TK-10 renal; 90.7% in the experiment on ACHN renal; 86.7% with CAKI-1 renal; 86.3% with A498 renal. For the same compound, the growth in the experiment on CCRF-CEM leukemia is 92.6%; in the experiment with MOLT-4 leukemia, 92.4%.
`COc1nccnn1`: the growth in the experiment with HCT-15 colon is 98.1%; in the experiment on HT29 colon, 97.8%; with SNB-75 CNS, 96.5%; in the experiment on SNB-19 CNS, 91.2%; in the experiment on U251 CNS it was 100%; in the experiment on PC-3 prostate, 87.1%. Besides, the growth is 104% in the experiment on SK-MEL-5 melanoma; 98.9% in the experiment on UACC-62 melanoma; 94.9% in the experiment on LOX IMVI melanoma; 102% in the experiment on SK-MEL-28 melanoma; -31.3% (active) with SK-MEL-2 melanoma; 107% with EKVX NSCLC. Besides, the growth in the experiment with SN12C renal was 97.1%; with UO-31 renal, 100%; with TK-10 renal, 93.3%; in the experiment on ACHN renal it was 100%; in the experiment on CAKI-1 renal it was 108%; in the experiment with A498 renal, 92.9%. In addition, the growth in the experiment with CCRF-CEM leukemia was 99.8%; in the experiment on MOLT-4 leukemia, 106%.
With `c1ccc(Cn2nc3c(c2-c2ccccc2)-c2oncc2CC3)cc1`, the growth in the experiment with HCT-15 colon is 99.3%; in the experiment with HT29 colon it was 96.3%; with SNB-75 CNS, 84.6%; in the experiment with SNB-19 CNS, 102%; in the experiment on U251 CNS it was 87.9%; in the experiment with PC-3 prostate, 68.5%. The growth with SK-MEL-5 melanoma was 84.8%; in the experiment on UACC-62 melanoma, 76.2%; in the experiment with LOX IMVI melanoma, 90.2%; in the experiment on SK-MEL-28 melanoma, 94.4%; with SK-MEL-2 melanoma it was 102%; with EKVX NSCLC, 90.1%. The growth is 95.3% in the experiment with SN12C renal; 82.7% in the experiment with UO-31 renal; 107% in the experiment on TK-10 renal; 97.6% with ACHN renal; 77.9% with CAKI-1 renal; 89.4% in the experiment with A498 renal. For the same compound, the figures for the growth with CCRF-CEM leukemia and in the experiment on MOLT-4 leukemia were 80.4% and 79.8%, respectively.
